The text below walks through data of PubChem BioAssay AID652067 (The Scripps Research Institute Molecular Screening Center, 2013).

The whole screen tested about 370,000 compounds, of which about 5,400 (1.5%) were called active.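 How the source made its calls: active means activation above the mean of all tested compounds plus 3 SD (cut at about 5.5% in these data); inactive means the rest.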 Only a selection was taken, and actives are over-represented in it overall.

In this test the test system is DAF-12 nuclear receptor (Haemonchus contortus). The experiment in a line: H. contortus DAF-12 nuclear receptor activators, primary screen, cell-based, luminescence, HEK293, lit1-tk-luc reporter (AID 652067).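 Further: 100% = response to 3 µM Δ7-dafachronic acid high control.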 The note with it: HEK293 hcDAF-12 lit1-tk-luc reporter, at 6.8 µM, stronger effect = higher value, 0% DMSO, 100% Δ7-dafachronic acid.
Turning to `Oc1ccc(/C=C/c2c(F)cccc2F)c2cccnc12`, the activation is -3.66% (inactive).
The figure for `C/C(=N\Nc1nc2ccccc2[nH]1)c1cccs1` is 5.49% (inactive); for `O=C(NC1CCCC1)c1cc(-c2ccccc2)on1` it is 4.69% (inactive); for `Cc1ccc(NC(=O)c2cc([N+](=O)[O-])ccc2Cl)c(O)c1` it is 6.38% (active).
The value for `O=C(Cn1cnc([N+](=O)[O-])n1)NCCc1ccccc1` was 1.32% (inactive); that for `COC(=O)C1[C@H]2SC(C)(C)C(C(=O)OC)N2C(=O)N1Cc1nc2ccccc2s1` (some centres undefined) was 0.45% (inactive); that for `CC(C)N(Cc1ccccc1)C(=O)COC(=O)c1cnccn1` was -0.24% (inactive).
The value for `Cc1ccsc1C(=O)N/N=C/c1ccc([N+](=O)[O-])cc1` was 6.15% (active); that for `CCC(CO)Nc1cccc2c1S(=O)(=O)N(Cc1cn(Cc3ccccc3C(F)(F)F)nn1)Cc1ccccc1O2` (centres undefined) was -0.6% (inactive); that for `FC(F)(F)c1cccc(NC(=S)OC2CCC23CCC(c2ccccc2)CC3)c1` (centres undefined) was -0.73% (inactive).
Turning to `COc1ccc(CSc2nnc(SCC(=O)Nc3ccccc3C(F)(F)F)s2)cc1`, the activation was -0.61% (inactive).
The value for `COc1ccccc1S(=O)(=O)c1c(C)cc(C)[nH]c1=O` was 0.35% (inactive); that for `Cc1ccc(SCCSc2ncccn2)cc1` was 7.62% (active); that for `COC(=O)C1CN(CC(C)C)CCS(=O)(=O)N1Cc1ccc(F)cc1` (centres undefined) was -1.55% (inactive).
The value for `CCC(c1ccc(NC(=O)OC(C)(C)C)cc1)c1cc(OC)cc(OC)c1` (centres undefined) was -1.61% (inactive); that for `O=c1[nH]c(-c2ccccc2)cn1C1CCN(Cc2ccc(-c3nc4ccc(F)cc4nc3-c3ccccc3)cc2)CC1` was 0.07% (inactive); that for `O=C(CSc1nnc(-c2ccccn2)n1-c1ccccc1)Nc1ccc2c(c1)OCO2` was -1.02% (inactive).
The figure for `Cc1ccccc1CN1CCCCC(NC(=O)c2cccc(C#N)c2)C1=O` (centres undefined) is -2.63% (inactive); for `COc1cccc(/C=C2\CC3(OC(C)=O)CCCN2C3)c1` (centres undefined) it is -1.14% (inactive); for `Fc1ccc2cnc(-c3ccccc3)cc2c1` it is 6.9% (active).
`CN(C(=O)Cn1nnc(-c2ccc(F)cc2)n1)C1CCS(=O)(=O)C1` (centres undefined): the activation was 0.43% (inactive).
In the case of `Cc1cccc(-n2nc3c(c2NC(=O)c2cc4ccccc4o2)CS(=O)(=O)C3)c1`, the activation is 1.51% (inactive).
The figure for `CCOC(=O)c1cnn(Cc2ccccc2Cl)c1N` is 1.1% (inactive); for `COc1ccc(CC(=O)NCc2nnc(SCC(=O)Nc3nccs3)n2C)cc1` it is -1.09% (inactive).
